# Laboratory results reported in PubChem BioAssay (NCATS).
# Inconclusive results are not listed. Entries that show only a call come without a potency. A number with no mark means an inactive call. The source made the active and inactive calls. Calls come from the whole dose curve; as a rule, active = well fitted curve in the direction sought with a large enough effect; inconclusive = small, poorly fitted or top-dose-only effect, or another doubt; inactive = no such curve, though single readings can be large; an effect the other way counts as inactive or inconclusive. Where a SMILES comes first, the peptide text is derived from it.
# How the values were obtained:
# [1] = P-glycoprotein substrates identified in KB-3-1 adenocarcinoma cell line, qHTS therapeutic library screen (AID 1346986); note: nearly all actives have a fitted effect of over 60% in size
# Summary of the method: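 Dose-response cytotoxicity, KB-3-1 vs P-gp-high KB-8-5-11, no colchicine in assay medium. Read: CellTiter-Glo at 72 h.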
# [2] = P-glycoprotein substrates identified in KB-8-5-11 adenocarcinoma cell line, qHTS therapeutic library screen (AID 1346987); note: nearly all actives have a fitted effect of over 65% in size; for activity change, negative = cytotoxicity: series mostly up to about 44 µM
# Summary of the method: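 In this qHTS, P-gp-rich KB-8-5-11 cells received library compounds across a concentration range. Viability was quantified by luminescence after 72 h at 37 degree C.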
# [3] = system: Zika virus NS2B-NS3 protease (unlinked complex); assay: Primary screen GU Rhodamine qHTS for Zika virus inhibitors: Unlinked NS2B-NS3 protease assay (AID 1347159); note: nearly all actives have a fitted effect of over 60% in size; note: potency is the fitted concentration of half-maximal effect
# Summary of the method: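 Enzyme 25 nM in Tris-HCl pH 8.0 + 0.01% Tween 20; compounds up to 114 microM, 15 min RT dark; + Rhod110 substrate 1.5 microM; read t0 and 15 min; delta fluorescence → % inhibition → 4-parameter Hill fit.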
# [4] = system: Zika virus NS2B-NS3 protease (linked construct); assay: Primary screen NINDS Rhodamine qHTS for Zika virus inhibitors (AID 1347160); note: nearly all actives have a fitted effect of over 55% in size; note: potency is the fitted concentration of half-maximal effect
# Summary of the method: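 Enzyme (25 nM, linked NS2B-NS3) was preincubated 15 min with compound in 10 mM Tris-HCl pH 8.0, 0.01% Tween 20. Rhodamine110 substrate (1.5 microM) was then added and fluorescence read at start and after 15 min.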
SMILES,Potency [1],Potency [2],Potency [3],Potency [4],outcome [1],"activity change, negative = cytotoxicity [2]"
CCCC/C=C\CCCCCc1cc(=O)c2ccccc2n1C,inactive,inactive,inactive,inactive,,
CC1(C)CC[C@]2(C(=O)O[C@@H]3O[C@H](CO)[C@@H](O)[C@H](O)[C@H]3O)CC[C@]3(C)C(=CCC4[C@@]5(C)CC[C@H](OC6OC(C(=O)O)C(OC7OC(CO)C(O)C(O)C7O)C(O)C6O)C(C)(C)C5CC[C@]43C)C2C1 (stereo partly drawn),,,inactive,inactive,inactive [at 9.29 µM],9.04% [at 9.29 µM]
COC(=O)c1ccc(OC)cc1O[C@@H]1O[C@H](CO[C@@H]2OC[C@@H](O)[C@H](O)[C@H]2O)[C@@H](O)[C@H](O)[C@H]1O,inactive,inactive,inactive,inactive,,
C[C@@]12CC3(S(=O)(=O)O)OC(O1)[C@]1(COC(=O)c4ccccc4)[C@H]3C[C@]21O[C@@H]1O[C@H](CO)[C@@H](O)[C@H](O)[C@H]1O,inactive,inactive,inactive,inactive,,
CC(=C\C(C)O)/C=C(\C)C(=O)CC1CC(CC(N)=O)CC(=O)O1 (stereo not drawn),inactive,inactive,inactive,inactive,,
CC(=O)OC12CC(C)C(O)C1/C=C(/COC1OC(CO)C(O)C(O)C1O)CCC1C(/C=C(\C)C2=O)C1(C)C (stereo not drawn),inactive,inactive,inactive,inactive,,
CCCN(CCN1CCN(c2ccccc2OC)CC1)C1CCc2ncsc2C1 (stereo not drawn),inactive,inactive,inactive,inactive,,
COC(=O)C1=CO[C@@H](O[C@@H]2O[C@H](CO)[C@@H](O)[C@H](O)[C@H]2O)[C@@H]2[C@@H](C)[C@@H](O)C(O)[C@H]12 (stereo partly drawn),inactive,inactive,inactive,inactive,,
C/C=C1/[C@H](O[C@@H]2O[C@H](CO)[C@@H](O)[C@H](O)[C@H]2O)OC=C2C(=O)O[C@@H]3C[C@@H](C(C)CO)[C@H](COC(=O)C[C@H]21)[C@H]3C (stereo partly drawn),inactive,inactive,inactive,inactive,,
CC1(C)OC(=O)CC(O)C2(C)C1CC(=O)C1(C)C2C(O)CC2(C)C(c3ccoc3)OC(=O)C3OC321 (stereo not drawn),inactive,inactive,inactive,inactive,,
CC(C)C1NC(=O)CNC(=O)C2CCCN2C(=O)C(Cc2c[nH]c3ccccc23)NC(=O)CNC(=O)C(Cc2ccc(O)cc2)NC(=O)CNC1=O (stereo not drawn) (cyclo(GVGYGWP); configuration not given here),inactive,inactive,inactive,inactive,,
CC1=CC(=O)CC(C)(C)[C@@]1(O)/C=C/C(C)O[C@@H]1O[C@H](CO)[C@@H](O)[C@H](O)[C@H]1O (stereo partly drawn),inactive,inactive,inactive,inactive,,
C=C1[C@@H]2CC[C@@]3(C)[C@H](c4ccoc4)OC(=O)C[C@]13O[C@H]1CC(=O)C(C)(C)[C@H](C(O)C(=O)OC)[C@]12C (stereo partly drawn),inactive,inactive,inactive,inactive,,
CCc1nn(CCO)c(CC)c1Oc1cc(C#N)cc(C#N)c1,inactive,inactive,inactive,inactive,,
COC(=O)C1=COC(O[C@@H]2O[C@H](CO)[C@@H](O)[C@H](O)[C@H]2O)[C@@H]2[C@@](C)(O)[C@@H](OC(=O)/C=C/c3ccccc3)C[C@]12O (stereo partly drawn),inactive,inactive,inactive,inactive,,
Cc1onc(-c2c(Cl)cccc2Cl)c1CC(=O)NCc1ccc(OCC(F)(F)F)nc1,inactive,inactive,inactive,inactive,,
CC(=O)OC[C@@]12C(=O)C[C@@H](C)[C@]3(C[C@@H](c4ccoc4)OC3=O)[C@H]1CC[C@H](OC(C)=O)[C@]21CO1,inactive,inactive,inactive,inactive,,
COC(=O)C1=CO[C@@H](O[C@@H]2O[C@H](CO)[C@@H](O)[C@H](O)[C@H]2O)[C@@H]2[C@@H](C)[C@@H](OC(=O)/C=C/c3ccccc3)[C@@H](O)[C@H]12,inactive,inactive,inactive,inactive,,
CC(C)CC[C@@H](O)[C@](C)(O)[C@H]1CC[C@@]2(O)C3=CC(=O)[C@@H]4C[C@@H](O)[C@@H](O)C[C@]4(C)[C@H]3CC[C@]12C,inactive,inactive,inactive,inactive,,
C/C=C(\C)C(=O)OC[C@H]1O[C@H](O[C@H]2O[C@H](CO)[C@@H](O)[C@H](O)[C@H]2O[C@@H]2O[C@H](CO)[C@@H](O)[C@H](O)[C@H]2O)[C@H](O[C@@H]2O[C@H](CO)[C@@H](O)[C@H](O)[C@H]2O)[C@@H](O)[C@@H]1O,inactive,inactive,inactive,inactive,,
CCC(C)/C=C(C)/C=C/C1=CC2=C(Cl)C(=O)C(C)(O)C(=O)C2(O)C(OC)O1 (stereo not drawn),inactive,inactive,15.8 µM (active),10 µM (active),,
C=C1CCc2occ(C)c2[C@H]2[C@H]1[C@@]13O[C@@]1(C[C@@H](C)[C@H]3OC(C)=O)[C@H]1O[C@@]21C,inactive,inactive,inactive,inactive,,
